Measurements published in ChEMBL document CHEMBL3988442, “University of Dundee, Small-Polar-MMV Screening Library” (2021).
About 13,000 (27%) of roughly 48,000 compounds showed an effect of 50% or more. The list shows a part of the results.

These compounds were tested on Wolbachia pipientis (assay: Anti-Wolbachia Cell-Based Screen). Conditions: 5 µM.
Format: functional
Design: scale not given: in the data most compounds retested in dose-response had high values

SMILES | Percent Effect
CN(Cc1cccc(CCN)c1)Cc1cccc2ncccc12 | 97.29%
O=C(c1ccoc1)N1CCCn2nnc(COCC3CC3)c2C1 | -7.176%
Cc1ccsc1CN(C)C(=O)C1CCCN(C(N)=O)C1 (stereo not drawn) | 8.59%
CC(C)Cc1noc(COc2ccc(N(C)C(N)=O)cc2)n1 | -17.39%
Cc1cn[nH]c1C1COCCN1C(=O)c1cc(F)ccc1F (stereo not drawn) | 95.39%
O=C(c1nc(=O)[nH][nH]1)N1CCCN(CC2CCCCC2)CC1 | 4.28%
CN(C(=O)c1cccc2[nH]ncc12)C1CCN(c2ccccn2)CC1 | -1.361%
Cc1nc(C2CCCN(C(=O)c3ccc(S(C)(=O)=O)cc3)C2)no1 (stereo not drawn) | 120.9%
COc1ccc(CN(C)[C@@H]2COC[C@H]2c2ccc(F)cc2)cc1.O=C(O)CC(O)(CC(=O)O)C(=O)O | 117.4%
O=C(CCc1ccc(F)cc1)NCc1ccnc(NC2CC2)c1 | -8.812%
CCC(CN1CCCC1)n1cncc1-c1cnn(Cc2ccccc2)c1.Cl (stereo not drawn) | 116%
Cc1nnc(C(C)NCC2(c3ccc(Cl)cc3)CCCC2)o1 (stereo not drawn) | 5.084%
CC(C)CNC[C@H]1O[C@H](Cc2cc(-c3ccccn3)on2)CC[C@@H]1O | -6.166%
Cc1ccc(C(=O)N2CCN(CCc3cccs3)CC2)c(=O)[nH]1 | 4.078%
Cc1noc(C)c1CCCNC(=O)C1CCN(C(=O)C2CCC2)CC1 | 9.148%
Cc1[nH]c(=O)[nH]c(=O)c1CN1CCCC(CCc2ccc(F)c(F)c2)C1 (stereo not drawn) | 8.003%
CC(C)(C)CN1CCCC(O)(CN2CCc3[nH]ncc3C2)C1=O (stereo not drawn) | -1.805%
CCCS(=O)(=O)N1CCc2nc(N3CCOCC3)nc(N(C)C)c2C1 | 5.75%
O=C(CCn1cccn1)N1CCC(c2nnc(-c3ccccn3)o2)CC1 | 80.52%
F[C@@H]1CN(C2CCC2)C[C@@H]1OCc1nc2ncccc2[nH]1 | 0.839%
CN(Cc1ccsc1)C(=O)c1nc(N2CCCC2)ncc1Cl | -53.64%
O=C1Nc2ccccc2CC12CCCN2Cc1ccc(C(F)(F)F)cc1 (stereo not drawn) | 105.2%
Cc1cc(C)n(CC(C)NC(=O)c2cc(CN3CCC(O)CC3)on2)n1 (stereo not drawn) | -12.5%
Cc1ccc(-c2nc(CCNCc3ccncc3)co2)cc1 | 83.41%
CN(C)c1cc(N(C)Cc2cc(C(C)(C)C)n[nH]2)ncn1 | 2.487%

SMILES | Percent Effect
Cc1ncc(CN(C)C(=O)Nc2ccc(CN3CCOC3=O)cc2)s1 | 8.802%
COCC(C)(C)NC(=O)CC(c1ccccc1)C(F)(F)F (stereo not drawn) | 0.4415%
COc1cccc(C2CCCN2C(=O)c2ccc(=O)n(C)c2)c1 (stereo not drawn) | 0.747%
CN(CCCc1n[nH]c(N)c1C#N)C(=O)Nc1cc(Cl)cc(Cl)c1 | 9.984%
CN(C)c1ncnc2c1CCN(c1ccccc1)CC2 | 9.479%
CCCc1nc(C)c(C(=O)NCC2CCN(C3CC3)C2)s1 (stereo not drawn) | 9.564%
O=C(O)c1cc(-c2ccoc2)cc(S(=O)(=O)NCc2ccccn2)c1 | 3.348%
Cc1ccc2c(c1)C(NC(=O)N(C)C)CC21CCN(C)CC1.O=C(O)C(F)(F)F (stereo not drawn) | 102.1%
CNS(=O)(=O)c1csc(C(=O)NCc2sccc2C)c1 | -10.67%
Cc1cc(-n2cncn2)ccc1C(=O)N(CC(F)(F)F)C(C)C | -3.659%
COCCNC(=O)C(C)n1nc(-c2ccc(C)o2)cc(N)c1=O (stereo not drawn) | 104.7%
O=C(NC[C@H]1OC[C@@H](NC2CCC2)[C@@H]1O)c1cccs1 | 2.166%
CNC(=O)[C@@H]1C[C@@H](N)CN1c1nc(N2CCCC2)nc(C)c1C | 2.441%
Nc1ncccc1C(=O)NCc1cccc(Cl)c1 | 135.3%
CNC(=O)c1coc(-c2csc(C)n2)c1 | 7.776%
C=C(C)CN(CC)C(=O)c1cc(F)ccc1NS(C)(=O)=O | 23.28%
COc1cc(/C=C/c2ncc(C(=O)O)s2)cc(Cl)c1OC | 96.03%
Cc1csc(C(Cc2ccsc2)NC(=O)Cn2cccnc2=O)n1 (stereo not drawn) | 109.1%
CC(NC(=O)NCCCn1ccnc1)c1ccc2c(c1)OCCCO2 (stereo not drawn) | -3.282%
CCOc1ccc(Cl)c(C(=O)NCc2ccc(C(=O)NC)cc2)n1 | -13.09%
CCN1CC2(CCC1=O)CCN(Cc1cc(F)ccc1Cl)CC2 | -6.305%
CN1CCN(CCCNCc2cc(O)c3cc(F)ccc3n2)CC1 | -16.72%
Cc1nc2scc(C)n2c1CNc1ccc(C(=O)O)cc1 | 1.868%
CCOCC1CN(C(=O)c2cnoc2C)Cc2cn(C)nc21.O=C(O)C(F)(F)F (stereo not drawn) | -24.2%
Cc1ccccc1S(=O)(=O)NC(=O)CSc1ccc2c(c1)OCCO2 | -12.34%

SMILES | Percent Effect
CN(Cc1cc(-c2cccnc2)no1)C(=O)[C@@H]1CSCN1C | -21.19%
Cc1noc(-c2cnc(NC3CC3)nc2-c2ccco2)c1C | 112.5%
CC(C)C(C(N)=O)c1cccc(Cl)c1 (stereo not drawn) | -0.9613%
CO[C@@H]1CC[C@H]2[C@H]1OCCN2C(=O)c1ccc(C)o1 | -15.27%
Cc1noc(C)c1CN(C)C(=O)C1CCN(S(N)(=O)=O)CC1 | -4.387%
CC1CCCCN1CCNC(=O)c1ccccc1N1CCOCC1 (stereo not drawn) | 19.03%
COC1CCN(S(=O)(=O)N2CC[C@@](O)(C3CCC3)[C@H](C)C2)CC1 | -8.21%
CC(=O)NCCNC(=O)NCc1ccc(Br)cc1Cl | -4.256%
CC1(c2ccccc2)CCC(=O)N(CCN2CCCOC2=O)C1 (stereo not drawn) | -2.659%
CCC(=O)N1CC[C@H]2C(=O)N(Cc3ccc(OC)cc3)CCO[C@H]2C1 | 5.242%
O=C(NCCCc1ccc(F)cc1)c1ccc(N2CCOCC2)cc1 | -12.9%
COc1cc(C#N)ccc1OCCN1CCC(n2ccnc2)CC1 | 7.917%
COc1c(C2CCCN2C(=O)c2sc(C)nc2C)c(C)nn1C (stereo not drawn) | 94.35%
COC(=O)N1CCCCC1C(=O)N1CCN(c2cccnc2)CC1 (stereo not drawn) | -31.63%
Cc1nn(C)c(C)c1C1CCCN1Cc1nc(N)c2ccccc2n1 (stereo not drawn) | 120.3%
CCCSc1nc(O)c(CC)c(=O)n1-c1ccccc1 | -0.2298%
COCC(NC(=O)NCc1sc(C)nc1C)c1ccco1 (stereo not drawn) | -12.64%
Cc1cc(-c2ccc(=O)n(CCNC(=O)C3CC3)n2)c(C)o1 | 72.81%
CC(=O)N1C[C@H](NC(=O)c2csc(C(C)C)c2)[C@@H](C(C)C)C1 | -7.601%
CC1CCN(C(=O)c2cc(NC(=O)c3ccccc3)n(C)n2)CC1 | 70.66%
Cc1cc(Cl)cc(C)c1CNC1CCN(CC(=O)N(C)C)CC1 | -21.25%
Cc1c(CN2CCOCC2)c(O)n(CCO)c(=O)c1C#N | 129.2%
CCc1cc(O)nc(C2CCCN2C(=O)c2cc(CC)on2)n1 (stereo not drawn) | 115.4%
